Reference: PubChem BioAssay AID1159580 (chemical genetic matrix, 2015)
About 2,000 (36%) of roughly 5,500 compounds were called active. Another 18% or so got no clear call; they are omitted. Cut-off read from the data, not from the text of the source: active = normalized growth mostly below about 0.91 (no sharp cut-off); inconclusive = no clear call, values can overlap the other calls; inactive = mostly above about 0.92. The list shows a part of the results.

Assay: chemical genetic growth profiling, strain panel (AID 1159580);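 note: tested at 20 µM; growth read once vehicle control cultures reached saturation at 30 °C; 1 = growth at the plate median or of vehicle wells; lower values mean less growth of the strain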
Conditions: S. cerevisiae deletion strains, growth OD

Measured: normalized growth

COc1ccc2c(c1)c(CC(=O)O)c(C)n2C(=O)c1ccccc1
inactive: locus YAL040C, strain CLN3, stronger effect = lower value 1.03 | locus YDR150W, strain NUM1, stronger effect = lower value 0.99 | locus YDR363W, strain ESC2, stronger effect = lower value 1.04 | locus YER002W, strain NOP16, stronger effect = lower value 1 | locus YGR078C, strain PAC10, stronger effect = lower value 1.03 | locus YGR229C, strain SMI1, stronger effect = lower value 1.02 | locus YNL153C, strain GIM3, stronger effect = lower value 0.986 | locus YNL175C, strain NOP13, stronger effect = lower value 1.02 | locus YNL197C, strain WHI3, stronger effect = lower value 1.01 | locus YNL224C, strain SQS1, stronger effect = lower value 1.02 | locus YOR083W, strain WHI5 (second series), stronger effect = lower value 1.03 | locus YPL055C, strain LGE1, stronger effect = lower value 1 | locus YPL241C, strain CIN2, stronger effect = lower value 0.998
